Several values for one entry are separate records, joined by “and”; a condition that tells them apart may be missing. Identical values can stand only once. Results filed as inconclusive are left out. A call without a number means that no potency is given here. Values without a mark were called inactive. Activity calls are given as the source filed them. The call rests on the fitted dose curve; in most records, active means well fitted curve in the direction sought with a large enough effect; inconclusive means small, poorly fitted or top-dose-only effect, or another doubt; inactive means no such curve, though single readings can be large; an effect the other way counts as inactive or inconclusive.
Tests used:
[1] = qHTS of pediatric cancer cell lines to identify multiple opportunities for drug repurposing: Primary screen for NB1643 cells (AID 1347099); further: nearly all actives have a fitted effect of over 50% in size; further: potency means the concentration at half of the fitted maximal effect
How it was run: (§1)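 Phenotypic viability qHTS, 48 h compound exposure, CellTiter-Glo luminescence read-out; multi-concentration dosing so that potency and efficacy derive directly from the primary screen's curves.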

[2] = qHTS of pediatric cancer cell lines to identify multiple opportunities for drug repurposing: Primary screen for LAN-5 cells (AID 1347100); further: potency means the concentration at half of the fitted maximal effect
How it was run: (§2)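 Cells (500-1,000/well) in growth media were settled 5 h at 37 degrees C, then given compounds for 48 h. Viability was read as CellTiter-Glo luminescence. Primary runs used MIPE at 11 points (0.78 nM-46 µM) and NPC at 8 points (0.59 nM-46 µM); follow-ups used 11 points.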

[3] = qHTS of pediatric cancer cell lines to identify multiple opportunities for drug repurposing: Primary screen for BT-12 cells (AID 1347101); further: nearly all actives have a fitted effect of over 25% in size; further: potency means the concentration at half of the fitted maximal effect
How it was run: (§3)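 Cells (500-1,000/well) rested 5 h, then received compounds for 48 h; metabolically active cells were measured by CellTiter-Glo luminescence. Final concentrations spanned up to 46 µM (MIPE, 11-point) or 0.59 nM-46 µM (NPC, 8-point) in primary screens, 11-point in follow-ups.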

[4] = qHTS of pediatric cancer cell lines to identify multiple opportunities for drug repurposing: Primary screen for RD cells (AID 1347104); further: nearly all actives have a fitted effect of over 55% in size; further: potency means the concentration at half of the fitted maximal effect
How it was run: as §1

[5] = qHTS of pediatric cancer cell lines to identify multiple opportunities for drug repurposing: Primary screen for Rh30 cells (AID 1347107); further: series mostly up to about 46 µM; nearly all actives have a fitted effect of over 75% in size
How it was run: as §2

[6] = qHTS of pediatric cancer cell lines to identify multiple opportunities for drug repurposing: Primary screen for Rh18 cells (AID 1347102); further: nearly all actives have a fitted effect of over 65% in size; further: potency means the concentration at half of the fitted maximal effect
How it was run: as §2

[7] = qHTS of pediatric cancer cell lines to identify multiple opportunities for drug repurposing: Primary screen for OHS-50 cells (AID 1347103); further: nearly all actives have a fitted effect of over 40% in size; further: potency means the concentration at half of the fitted maximal effect
How it was run: as §3

[8] = qHTS of pediatric cancer cell lines to identify multiple opportunities for drug repurposing: Primary screen for control Hh wild type fibroblast cells (AID 1347106);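 further: series mostly up to about 46 µM; a drop in luminescence marks cytotoxicity and a rise apparent proliferation; nearly all actives have a fitted effect of over 55% in size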
How it was run: as §2

[9] = qHTS of pediatric cancer cell lines to identify multiple opportunities for drug repurposing: Primary screen for Rh41 cells (AID 1347108); further: nearly all actives have a fitted effect of over 70% in size; further: potency means the concentration at half of the fitted maximal effect
How it was run: as §1

[10] = qHTS of pediatric cancer cell lines to identify multiple opportunities for drug repurposing: Primary screen for MG 63 (6-TG R) cells (AID 1347105); further: nearly all actives have a fitted effect of over 50% in size; further: potency means the concentration at half of the fitted maximal effect
How it was run: as §1

SMILES	Potency [1]	Potency [2]	Potency [3]	Potency [4]	Potency [5]	Potency [6]	Potency [7]	Potency [8]	Potency [9]	Potency [10]
c1ccc2c(c1)OCC(C1=NCCN1)O2 (stereo not given)	23.7 µM (active)	26.6 µM (active)	19.5 µM (active)	21.1 µM (active)	inactive					
CN1C(=S)CN=C(c2ccccc2)c2cc(Cl)ccc21	inactive	inactive	inactive	inactive	inactive	inactive	inactive	inactive	inactive	
O=C(O)c1ccc2[nH]cc(CCCCN3CC=C(c4ccccc4)CC3)c2c1	inactive	inactive	inactive	inactive	inactive	inactive		inactive	inactive	inactive
COc1ccc(C(=O)c2c(C)n(CCN3CCOCC3)c3ccccc23)cc1	inactive	inactive	inactive	inactive	inactive	inactive			inactive	inactive
Clc1cccc(N2CCNCC2)c1	inactive	inactive	inactive	inactive	inactive	inactive		inactive	inactive	inactive
NCCc1cc(O)c(O)cc1O	inactive	inactive	inactive	inactive	inactive	inactive		inactive	inactive	inactive
C[C@@H]1O[C@@H](O[C@H]2C[C@@H](O)[C@]3(CO)[C@H]4[C@H](O)C[C@]5(C)[C@@H](C6=CC(=O)OC6)CC[C@]5(O)[C@@H]4CC[C@]3(O)C2)[C@H](O)[C@H](O)[C@H]1O	187 nM (active) and 299 nM (active)	46.9 nM (active) and 211 nM (active)	27.3 nM (active) and 61.7 nM (active)	14.8 nM (active) and 33.5 nM (active)	inactive		19.3 nM (active) and 49 nM (active)			14.8 nM (active) and 33.5 nM (active)
C[C@]12CC[C@H]3[C@@H](CCC4=CC(=O)CC[C@@H]43)[C@@H]1CC[C@@H]2OC(=O)CCc1ccccc1	inactive	inactive	inactive	inactive	inactive	inactive	inactive		inactive	inactive
C=C1CC[C@@]2(O)[C@H]3Cc4ccc(O)c5c4[C@@]2(CCN3CC2CC2)[C@H]1O5	inactive	inactive	inactive	inactive	inactive	inactive	inactive		inactive	inactive
c1ccc2c(c1)Nc1ccccc1S2	inactive	inactive	inactive	inactive	inactive	inactive			inactive	inactive
CC(C)CC(N(C)C)C1(c2ccc(Cl)cc2)CCC1 (stereo not given)	inactive	inactive	inactive	inactive	inactive	inactive	inactive		inactive	inactive
C[C@H]1O[C@@H](O[C@H]2[C@@H](O)C[C@H](O[C@H]3[C@@H](O)C[C@H](O[C@H]4CC[C@@]5(C)[C@H](CC[C@@H]6[C@@H]5CC[C@]5(C)[C@@H](C7=CC(=O)OC7)CC[C@]65O)C4)O[C@@H]3C)O[C@@H]2C)C[C@H](O)[C@@H]1O	0.0299 µM (active)	0.0473 µM (active)	0.0219 µM (active)	0.0075 µM (active)	inactive		0.011 µM (active)			5.3 nM (active)
CC(=O)[C@H]1CC[C@H]2[C@@H]3CC[C@H]4C[C@H](O)CC[C@]4(C)[C@H]3C(=O)C[C@]12C	inactive	inactive	inactive	inactive	inactive	inactive			inactive	inactive
CC(C)(C)NCC(O)c1cc(Cl)c(N)c(Cl)c1 (stereo not given)	inactive	inactive	inactive	inactive	inactive	inactive	inactive		inactive	inactive
O=P1(NCCCl)OCCCN1CCCl (stereo not given)	inactive	inactive	inactive	inactive	inactive	inactive	inactive		inactive	inactive
C[C@@H]1[C@@H](C(=O)C[C@H]2O[C@@H]3O[C@]4(C)CC[C@@H]5[C@H](C)CC[C@@H]([C@H]2C)[C@@]35OO4)O[C@@H]2O[C@]3(C)CC[C@H]4[C@H](C)CC[C@@H]1[C@@]24OO3	4.69 µM (active)	16.6 µM (active)	0.432 µM (active)		inactive	inactive	0.385 µM (active)	inactive		inactive
CC[N+](CC)(CC)CC	inactive	inactive	inactive	inactive	inactive	inactive	inactive		inactive	inactive
Cc1cc(SCc2sc(-c3ccc(C(F)(F)F)c(F)c3)nc2C)ccc1OCC(=O)O	inactive	inactive	inactive	inactive	inactive	inactive		inactive	inactive	inactive
c1ccc(C2CC2)c(OCC2=NCCN2)c1	inactive	inactive	inactive	inactive	inactive	inactive			inactive	inactive
CCN(CC)CCOC(=O)C(O)(c1ccccc1)c1ccccc1	inactive	inactive	inactive	inactive	inactive	inactive	inactive		inactive	inactive
CC(CCc1ccccc1)NC(C)C(O)c1ccc(O)cc1 (stereo not given)	inactive	inactive	inactive	inactive	inactive	inactive		inactive		inactive
C[C@@H]1[C@@H](CC(C[C@H]2O[C@@H]3O[C@]4(C)CC[C@@H]5[C@H](C)CC[C@@H]([C@H]2C)[C@@]35OO4)C[S+](=O)([O-])c2ccc(COC(=O)N(C)C)cc2)O[C@@H]2O[C@]3(C)CC[C@H]4[C@H](C)CC[C@@H]1[C@@]24OO3 (stereo not given in full)	1.05 µM (active)	0.662 µM (active)	0.344 µM (active)		inactive	1.66 µM (active)	0.306 µM (active)	inactive		
FC(F)(F)c1cccc(C2=CCN(CCc3ccc4ccccc4c3)CC2)c1	inactive	inactive	inactive	inactive	inactive	inactive			inactive	inactive
CCCC(C)(COC(N)=O)COC(=O)NC(C)C (stereo not given)	inactive	inactive	inactive	inactive	inactive	inactive	inactive		inactive	inactive
CC(C)=CC1C(C(=O)OCc2cccc(Oc3ccccc3)c2)C1(C)C (stereo not given)	inactive	inactive	inactive	inactive	inactive	inactive		inactive	inactive	inactive
N[C@@H]1C[C@H]1c1ccccc1	inactive	inactive	inactive	inactive	inactive	inactive	inactive		inactive	inactive

SMILES	Potency [1]	Potency [2]	Potency [3]	Potency [4]	Potency [5]	Potency [6]	Potency [7]	Potency [8]	Potency [9]	Potency [10]
O=C(O)C(=O)c1cn(Cc2ccccc2)c2ccc(-c3ccc(OC(F)(F)F)cc3)cc12	23.5 µM (active)	inactive	inactive		inactive	inactive				inactive
OCCOc1ccccc1	inactive	inactive	inactive	inactive	inactive	inactive	inactive		inactive	inactive
CC1OC(C)OC(C)O1 (stereo not given)	inactive	inactive	inactive	inactive	inactive	inactive		inactive	inactive	inactive
CCN(CC)CCN1C(=O)CN=C(c2ccccc2F)c2cc(Cl)ccc21	inactive	inactive	inactive	inactive	inactive	inactive		inactive	inactive	inactive
Cc1cccc(C)c1NC(=O)CN1CCCC1=O	inactive	inactive	inactive	inactive	inactive	inactive	inactive		inactive	inactive
COC1(CS(=O)c2ccccc2)CCN(CCc2c[nH]c3ccc(F)cc23)CC1 (stereo not given)	inactive	inactive	inactive	inactive	inactive	inactive				inactive
C=C1C[C@@H]2[C@H](CC[C@]3(C)C(=O)CC[C@@H]23)[C@@]2(C)C=CC(=O)C=C12	inactive	inactive		inactive	inactive	inactive		inactive	inactive	inactive
Clc1ccc(COC(Cn2ccnc2)c2ccc(Cl)cc2Cl)cc1 (stereo not given)	26.6 µM (active)		15.5 µM (active)		inactive	inactive		inactive		inactive
COC[C@@H](NC(C)=O)C(=O)NCc1ccccc1		inactive	inactive	inactive	inactive	inactive	inactive		inactive	inactive
Oc1ccc(Cl)cc1Cc1ccccc1	inactive		inactive		inactive	inactive	25.6 µM (active)	inactive	inactive	
O=C1CC[C@@]2(O)[C@H]3Cc4ccc(O)c5c4[C@@]2(CCN3CC2CC2)[C@H]1O5		inactive	inactive	inactive	inactive	inactive	inactive		inactive	inactive
Cc1cccc(C)c1NC1=NCCCS1		inactive	inactive	inactive	inactive	inactive	inactive	inactive	inactive	inactive
CC(C)(C)CC(C)(C)c1ccc(O)cc1	inactive			inactive	inactive	inactive	25.2 µM (active) and 15.5 µM (active)		inactive	
Cc1ccc(S(=O)(=O)N[C@@H](CCCCN)C(=O)CCl)cc1	inactive	inactive		inactive	inactive	inactive	inactive	inactive	inactive	inactive
CCC(=O)C(CC(C)N(C)C)(c1ccccc1)c1ccccc1 (stereo not given)	inactive	inactive			inactive	inactive	22.5 µM (active)	inactive		
Clc1ccc(CCC(Cn2ccnc2)Sc2c(Cl)cccc2Cl)cc1 (stereo not given)		20.9 µM (active)		37.2 µM (active)	inactive	inactive	27.6 µM (active)		inactive	inactive
Oc1cc(Cl)ccc1Oc1ccc(Cl)cc1Cl	35.1 µM (active)		20.5 µM (active)	39.4 µM (active) and 23.7 µM (active)	inactive		28.9 µM (active)			24800 nM (active)
CN(C)CCN(C)CCc1ccc(Cl)c(Cl)c1		inactive	inactive		inactive	inactive		inactive	inactive	inactive
O=c1[nH]c2ccccc2n1CCCN1CCC(n2c(=O)[nH]c3cc(Cl)ccc32)CC1	inactive	inactive		inactive	inactive	inactive	inactive		inactive	inactive
CC1=C2C[C@@H]3[C@@H](CC=C4C[C@@H](O)CC[C@@]43C)[C@@H]2CC[C@]12O[C@H]1C[C@H](C)CN[C@H]1[C@H]2C	inactive	inactive		inactive		inactive	30.6 µM (active)			inactive
CCOC(=O)C1(c2ccccc2)CCN(CCC(C#N)(c2ccccc2)c2ccccc2)CC1							12.3 µM (active)	inactive		
Cn1cc(C2=C(c3cn(C4CCN(Cc5ccccn5)CC4)c4ccccc34)C(=O)NC2=O)c2ccccc21	inactive		inactive	inactive	inactive	inactive		inactive	inactive	
CN1C[C@H](CNC(=O)OCc2ccccc2)C[C@@H]2c3cccc4c3c(cn4C)C[C@H]21	inactive		15.5 µM (active)		inactive		21.9 µM (active)		inactive	inactive
C=C(C)[C@H]1Cc2c(ccc3c2O[C@@H]2COc4cc(OC)c(OC)cc4[C@@H]2C3=O)O1		1.68 µM (active) and 526 nM (active)	87.1 nM (active) and 122 nM (active)		inactive		138 nM (active) and 243 nM (active)		1.06 µM (active)	
O=c1[nH]c2ccccc2n1C1CCN(CCCC(c2ccc(F)cc2)c2ccc(F)cc2)CC1			15.5 µM (active)		inactive		17.4 µM (active)			
